These results are taken from ChEMBL document CHEMBL3988442, “University of Dundee, Small-Polar-MMV Screening Library” (2021).

SMILES strings stand for the structures.

The target of test [1] is T1, Aspartate--tRNA(Asp/Asn) ligase (Mycobacterium tuberculosis (strain ATCC 25618 / H37Rv)) (UniProt P9WFW3). Also: in the data most compounds retested in dose-response had high values.
T1 sequence (whole entry): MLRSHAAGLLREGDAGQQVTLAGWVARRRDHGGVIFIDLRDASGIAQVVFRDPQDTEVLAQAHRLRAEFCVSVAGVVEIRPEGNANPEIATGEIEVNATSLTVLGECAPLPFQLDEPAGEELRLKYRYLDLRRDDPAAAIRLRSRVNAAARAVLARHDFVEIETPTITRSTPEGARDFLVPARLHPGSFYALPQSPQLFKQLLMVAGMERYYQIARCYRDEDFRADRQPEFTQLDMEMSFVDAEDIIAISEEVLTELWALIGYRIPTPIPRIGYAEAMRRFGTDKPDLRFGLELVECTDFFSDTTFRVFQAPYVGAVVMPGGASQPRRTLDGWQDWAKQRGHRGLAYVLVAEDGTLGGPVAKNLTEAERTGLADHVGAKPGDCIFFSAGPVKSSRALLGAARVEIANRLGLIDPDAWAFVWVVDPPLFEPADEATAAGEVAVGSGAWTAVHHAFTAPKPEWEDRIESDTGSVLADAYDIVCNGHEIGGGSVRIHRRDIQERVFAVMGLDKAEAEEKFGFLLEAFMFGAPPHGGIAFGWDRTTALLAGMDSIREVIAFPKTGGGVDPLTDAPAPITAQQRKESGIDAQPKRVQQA
As to the kind of experiment: Assay for Asp RNA synthetase-1 from Mycobacterium tuberculosis. Conditions: 30 µM. Also noted: scale not given: direction of the effect not stated beside the values. The test is classed as functional.

Test [2] deals with Shiga toxin 2 (Escherichia coli O157:H7) (UniProt P09385+P09386). As to the kind of experiment: E. coli 0.157:H7 Shiga Toxin SOP - stx2 screening assay. Conditions: 30 µM. Further details: scale not given: direction of the effect not stated beside the values. The test is classed as functional.

With `CC(O)CN1CCC(CNCc2ccc(S(C)(=O)=O)cc2)CC1` (stereo unspecified), the Percent Effect was 3.1% in test [1] and -4.03% in test [2].

Take `O=C1CC(c2ccccc2)c2snc(C(=O)O)c2N1` (stereo unspecified): the Percent Effect in test [1] was -6.76%; in test [2], -1.61%.

Regarding `O=C(Nc1cccnc1)[C@H]1C[C@H]2OCC[C@H]2N(C(=O)c2ccsc2)C1`, the Percent Effect in test [1] is 4.71%; in test [2] it was -27.5%.

For the compound `COCCN1C(=O)CC(N2CCN(c3ccc(OC)cc3)CC2)C1=O` (stereo unspecified), the Percent Effect in test [1] was -5.68%; in test [2], 3.53%.

For the compound `CCNC(=O)c1ccc(CNCc2c(C)nn(C)c2N(C)C)cc1`, the Percent Effect in test [1] is -0.75%; in test [2], -25.7%.

In the case of `CNC(=O)c1ccc(C2CN(C(=O)COC)CCO2)nc1` (stereo unspecified), the Percent Effect in test [1] amounted to 5.69%; in test [2], 1.8%.

For the compound `Cc1cc(C)n(-c2cncc(NCCNC(=O)CC3CCCC3)n2)n1`, the Percent Effect in test [1] is 0.268%; in test [2], -15.9%.

As to `O=S(=O)(NC1=NCN(CCc2cccs2)CN1)c1ccccc1`, the Percent Effect in test [1] was -3.8%; in test [2], -12.6%.

With `O=C(CN(Cc1cccnc1)CC1CCCO1)Nc1ccc(F)cc1` (stereo unspecified), the Percent Effect in test [1] was 5.92%; in test [2] it was -3.06%.

As to `Cn1nc(CNC(=O)C2CCCC2)cc1C1CC1`, the values for the Percent Effect in test [1] and in test [2] were 0.0146% and -25.7%, respectively.

For the compound `COc1ccccc1C(=O)NC(C)CC(=O)O` (stereo unspecified), the Percent Effect in test [1] was -5.28%; in test [2] it was -19.9%.

With `CN(Cc1cccc(F)c1)C(=O)CN1CCCC1CCc1ccccc1` (stereo unspecified), the Percent Effect in test [1] is -1.52%; in test [2] it was -33.4%.

Regarding `C=C(Cl)CN1CCC(C(=O)c2cc(F)ccc2F)CC1`, the Percent Effect in test [1] was -0.256%; in test [2], 18.4%.

`Cc1n[nH]cc1CNc1ccc2c(c1)CN(C(=O)OC(C)(C)C)CC2`: the Percent Effect in test [1] was 2.29%; in test [2], -13.2%.

Consider `Cn1c(C2CC2)nc2c1CCN(CCOc1ccc(C#N)cc1)C2`, for which the Percent Effect in test [1] was 3.25%; in test [2], -7.77%.

Take `COc1ccc(C(=O)N(C)Cc2nnc3ccccn23)c(OC)c1`: the Percent Effect in test [1] worked out at 0.49%; in test [2] it was 24.6%.

In the case of `COC[C@@]12CCO[C@@H]1CCN(Cc1ccccc1F)C2`, the figures for the Percent Effect in test [1] and in test [2] were 0.843% and -24.5%, respectively.

As for `CC(C)c1cc(NC(=O)c2ccc(C(=O)NC(C)(C)C)cc2)[nH]n1`, the Percent Effect in test [1] was -0.941%; in test [2], -39.3%.

As to `COc1ccc(CN(C)CC2CCCN2c2cccnn2)cc1F` (stereo unspecified), the figures for the Percent Effect in test [1] and in test [2] were 0.346% and 3.14%, respectively.

For the compound `Cc1noc(C)c1CN1CCN(Cc2nccn2C)CC1`, the figures for the Percent Effect in test [1] and in test [2] were -5.33% and -1.2%, respectively.

With `CC1c2ncc(Cn3cncn3)n2CCN1C1CCOCC1` (stereo unspecified), the Percent Effect in test [1] was 2.5%; in test [2], -1.95%.

For the compound `CCc1nc(C(=O)N2CCCC2)nn1-c1ccccc1Cl`, the Percent Effect was -1.24% in test [1] and 6.73% in test [2].

Regarding `CCN1CC(C(=O)N(C)Cc2ccon2)CC1=O` (stereo unspecified), the Percent Effect was -0.748% in test [1] and -14.8% in test [2].

On to `CCn1nc(CC(C)C)cc1C(=O)NCCn1cccc1`, for which the Percent Effect is 3.71% in test [1] and -3.77% in test [2].

Turning to `NC(=O)c1ccc(CN2CCCC(O)C2)cc1` (stereo unspecified), the Percent Effect in test [1] is -3.73%; in test [2], -9.74%.

In the case of `Cc1noc2nc(C3CCN(Cc4cccnc4)CC3)cc(C(F)F)c12`, the Percent Effect is 1.32% in test [1] and -52.2% in test [2].

`Cn1cc(C[C@H]2[C@H](O)CCN2CC2CC2)cn1`: the Percent Effect in test [1] was -0.168%; in test [2], 2.72%.

In the case of `Cc1nccn1-c1cccc(C2CCCN2S(=O)(=O)c2cn(C)cn2)n1` (stereo unspecified), the Percent Effect in test [1] was determined as 12.1%; in test [2] it was 45.9%.

For `Cc1cc(-c2cnn(CCNC(=O)c3cccnc3)c2C2CC2)on1`, the Percent Effect in test [1] was 0.491%; in test [2], -2.62%.

Consider `Cc1ccc(-c2nc(CN3CCn4c(nnc4C4CC4)C3)co2)cc1`, for which the Percent Effect was -1.28% in test [1] and 10.1% in test [2].

Consider `CCc1nc(CN2CCN(C(=O)C3CCCCC3)CC2)cs1`, for which the Percent Effect in test [1] is -0.656%; in test [2], 1.6%.

With `CN(C)CCNC(=O)c1ccc(OC2CCN(S(C)(=O)=O)CC2)c(Cl)c1`, the Percent Effect in test [1] was 1.85%; in test [2] it was -25.9%.

As to `Cc1cc(NC(=O)CCN2CCCC2Cn2cncn2)no1` (stereo unspecified), the Percent Effect is -2.02% in test [1] and -32.1% in test [2].

Regarding `Cc1[nH]c2ccccc2c1-c1ccnc(NCCN2CCOCC2)n1`, the values for the Percent Effect in test [1] and in test [2] were 7.28% and -44.9%, respectively.

For `Cc1nnc(NC(=O)NC2CCOc3ccccc32)s1` (stereo unspecified), the Percent Effect in test [1] is 1.16%; in test [2] it was -1.42%.

Turning to `Cc1ccc(-c2nc(CCNC(=O)NC3CCN(C)CC3)co2)cc1`, the Percent Effect was -3.19% in test [1] and 3.52% in test [2].

In the case of `COc1cc(C)c(C(C)NC(=O)Nc2nnc(C)s2)cc1OC` (stereo unspecified), the Percent Effect in test [1] is -7.26%; in test [2], 9.98%.

Consider `Cc1cnn(CCC(=O)N2CCCN(c3cccnn3)CC2)c1`, for which the Percent Effect in test [1] was -0.568%; in test [2] it was -11.6%.

Take `O=C(NCCCOCC1CC1)Nc1cccnc1N1CCOCC1`: the Percent Effect in test [1] is -1.34%; in test [2], 4.93%.

Regarding `CCN(CCC(F)(F)F)C(=O)Nc1cccc(N2CCOCC2)c1`, the Percent Effect in test [1] is 1.08%; in test [2], -51.5%.

`Cc1ccc(-n2nnc(CC(=O)N3CCSCC3)c2C)cc1`: the figures for the Percent Effect in test [1] and in test [2] were 2.79% and -35.4%, respectively.

As for `CN1CC(=O)N(c2cnn(C)c2)CC12CCN(Cc1ccccc1)C2` (stereo unspecified), the Percent Effect is -0.707% in test [1] and -5.72% in test [2].

Consider `CCN(CC)S(=O)(=O)N1CCCC(c2cccc(C(=O)O)c2)C1` (stereo unspecified), for which the Percent Effect in test [1] is -1.97%; in test [2] it was 9.71%.
